Rows were chosen to be rich in hits. Some 6.5% of all compounds tested hit in one or more screens of this group.
Spn PMK inh: inhibitors of Streptococcus pneumoniae phosphomevalonate kinase | purified PMK, PK/LDH-coupled NADH absorbance 340 nm | inhibition, % at 10 µM | actives 0.49% (n = 65,000);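 active means top-ranked compounds by inhibition in the single 10 µM screen, taking a fixed number of the strongest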;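 further: 0% = full reaction with DMSO carrier and 100% = background rate without enzyme reaction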
NADH coupling: inhibition of NAD/NADH coupling enzymes, library profiling | IC50, µM (top dose mostly 10 µM), inactives show at the highest dose inhibition | actives 0.02% (n = 65,000) | coupled PK/LDH NADH assays, four targets;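 active means single-dose screening hits from any of four coupled enzyme assays that gave an IC50 when retested across doses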;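 further: the DPM-DC format reads NADH fluorescence rather than 340 nm absorbance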
MK inhibit: S. pneumoniae mevalonate kinase inhibition. AID 555. purified MK, PK/LDH-coupled NADH absorbance 340 nm. inhibition, % at 10 µM. actives 0.48% (n = 65,000);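 active means ranked among the strongest by inhibition in the single 10 µM screen, a fixed top-ranked set picked for dose follow-up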
Spn DPM-DC inh: inhibitors of Streptococcus pneumoniae diphosphomevalonate decarboxylase | purified DPM-DC, PK/LDH coupled NADH fluorescence | calls only at 10 µM | actives 0.49% (n = 65,000) | AID 556;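 active means the 320 compounds with the highest percent inhibition in the single-dose primary screen, excluding strongly autofluorescent ones, cut at about 32% in these data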;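 further: kinetic rate of NADH fluorescence loss reporting ADP formed by the decarboxylase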
Fluor 339 460: intrinsic fluorescence of library compounds, ex339/em460 – biochemical, MLSMR library, data from DPM-DC assay, artefact control, profiling panel; compound autofluorescence, ex339/em460 nm, NADH buffer; stronger effect = higher value; 1 = no-compound wells, NADH background; fluorescence fold increase at 10 µM; actives 5.5% (n = 65,000); AID 709;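 active means at 10 µM, mean starting fluorescence two-fold or more over control wells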;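 further: signal is the first read of a kinetic run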
A340 absorber: compounds absorbing at 340 nm. fold change at 10 µM. compound absorbance at 340 nm, fold over control. AID 708. 65,000 tested, under 10 active;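 active means at 10 µM dose, initial 340 nm absorbance at least 2 fold that of control wells; inactive means change under 2 fold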;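 further: initial absorbance extrapolated from kinetic A340 decline of NADH oxidation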
An asterisk follows results filed as active.

Results for CCOc1ccccc1NC(=O)c1ccccc1-c1nc(-c2ccccc2OC)no1 ?
Spn PMK inh: 20.0; NADH coupling: 8.0%; MK inhibit: 4.0; Spn DPM-DC inh: inactive; Fluor 339 460: 1.12; A340 absorber: 1.04

How did Brc1ccccc1-c1nnc(CSc2nnc3sc4ccccc4n23)o1 do in these assays?
Spn PMK inh: 5.0; NADH coupling: 3.0%; MK inhibit: 3.0; Spn DPM-DC inh: inactive; Fluor 339 460: 1.1; A340 absorber: 1.01

Results for O=C1NCN(c2ccccc2)C12CCN(c1nnnn1-c1ccccc1)CC2 ?
Spn PMK inh: 14.0; NADH coupling: 5.0%; MK inhibit: 1.0; Spn DPM-DC inh: inactive; Fluor 339 460: 1.11; A340 absorber: 1.03

What do the screens show for `Cc1nonc1NC(=O)Nc1cccnc1`?
Spn PMK inh: 10.0; NADH coupling: 5.0%; MK inhibit: 4.0; Spn DPM-DC inh: inactive; Fluor 339 460: 1.15; A340 absorber: 0.99

What do the screens show for `Cc1ccc2oc(=O)c3cnn(CC(=O)NC4CCN(Cc5ccccc5)CC4)c3c2c1`?
Spn PMK inh: 5.0; NADH coupling: 14.0%; MK inhibit: 3.0; Spn DPM-DC inh: active; Fluor 339 460: 0.95; A340 absorber: 1.03

How did CC1CCC(N2CCN(S(C)(=O)=O)CC2)CC1 (stereo not given) do in these assays?
Spn PMK inh: 10.0; NADH coupling: 13.0%; MK inhibit: 29.0; Spn DPM-DC inh: inactive; Fluor 339 460: 1.1; A340 absorber: 1.03

Results for COc1ccc2[nH]c(=O)c(CN(Cc3ccc(C)cc3)Cc3nnnn3CC3CCCO3)cc2c1 (stereo not given) ?
Spn PMK inh: 13.0; NADH coupling: 15.0%; MK inhibit: 12.0; Spn DPM-DC inh: inactive; Fluor 339 460: 2.13*; A340 absorber: 1.06

What do the screens show for `COc1cc(C(=O)O)cc(Br)c1OC1CCCC1`?
Spn PMK inh: 18.0; NADH coupling: 10.0%; MK inhibit: 8.0; Spn DPM-DC inh: inactive; Fluor 339 460: 1.1; A340 absorber: 1

How did O=C(c1cc2nc(-c3ccco3)cc(C(F)(F)F)n2n1)N1CCCCCC1 do in these assays?
Spn PMK inh: 13.0; NADH coupling: 9.0%; MK inhibit: 5.0; Fluor 339 460: 2.17*; A340 absorber: 1.13

What do the screens show for `CCc1nnc(NC(=O)CSc2nnc(Cc3ccccc3)n2Cc2ccccc2)s1`?
Spn PMK inh: 20.0; NADH coupling: 7.0%; MK inhibit: 2.0; Spn DPM-DC inh: inactive; Fluor 339 460: 1.05; A340 absorber: 0.95

How did Cc1ccc2c(c1)N(CC(=O)NCc1cccs1)C(=O)CO2 do in these assays?
Spn PMK inh: 14.0; NADH coupling: 8.0%; MK inhibit: 8.0; Spn DPM-DC inh: inactive; Fluor 339 460: 1.06; A340 absorber: 0.98

How did O=C(OCCN1C(=O)c2ccccc2C1=O)C1CCN(S(=O)(=O)c2cccs2)CC1 do in these assays?
Spn PMK inh: 0.0; NADH coupling: 4.0%; MK inhibit: 11.0; Spn DPM-DC inh: inactive; Fluor 339 460: 1.06; A340 absorber: 1.03

What do the screens show for `CCOc1ccc(NC(=O)c2oc3ccccc3c2NC(=O)C2CC2)cc1`?
Spn PMK inh: 15.0; NADH coupling: 5.0%; MK inhibit: 0.0; Spn DPM-DC inh: inactive; Fluor 339 460: 2.6*; A340 absorber: 1.11

What do the screens show for `CC1(C)Cc2ccccc2-c2nc(NCCCO)n(-c3ccccc3)c(=O)c21`?
Spn PMK inh: 5.0; NADH coupling: 5.0%; MK inhibit: 4.0; Fluor 339 460: 2.15*; A340 absorber: 1.09

How did COc1nc(-c2ccccc2)ccc1-c1noc(-c2ccccc2F)n1 do in these assays?
Spn PMK inh: 8.0; NADH coupling: 6.0%; MK inhibit: 4.0; Fluor 339 460: 3.9*; A340 absorber: 1.05

What do the screens show for `Cc1ccc2oc(=O)c3cc(C(=O)NCc4ccco4)sc3c2c1`?
Spn PMK inh: 9.0; NADH coupling: 7.0%; MK inhibit: 4.0; Fluor 339 460: 2.02*; A340 absorber: 1.14

What do the screens show for `COCCCNC(=O)c1c(N)n(-c2cccc(S(N)(=O)=O)c2)c2nc3ccccc3nc12`?
Spn PMK inh: 6.0; NADH coupling: 3.0%; MK inhibit: 10.0; Fluor 339 460: 2.96*; A340 absorber: 1
